Data as given in the supplement of paper PMC10646978.
± gives the standard deviation.

Columns and labels:
Conditions in all cases: modulator concentration 10 µM
[1] = tested on: RAW-Dual (murine macrophage reporter line); assay: NF-kB reporter (SEAP) activity fold change vs agonist alone; higher = enhanced NF-kB activity
Summary of the method: (§1)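 Overnight stimulation with a PRR agonist followed pre-incubation for 1 hour at 37 °C with compound at 10 μM final. This was done in RAW-Dual murine macrophage reporter cells seeded at 50 000 per well in 384-well plates. NF-κB (SEAP, QUANTI-Blue absorbance at 620 nm) and IRF (Lucia luciferase, QUANTI-Luc luminescence) were read from the supernatant. Each reporter's fold change relative to the mean agonist-only control on the same plate was averaged over replicate plates.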

[2] = tested on: RAW-Dual (murine macrophage reporter line); assay: IRF reporter (Lucia luciferase) activity fold change vs agonist alone; higher = enhanced IRF activity
Summary of the method: as §1

[3] = tested on: RAW-Dual (murine macrophage reporter line); assay: viability score (confluency relative to resting cells, overnight) (fraction); higher = more viable, active = viable (0.7 or more)
Summary of the method: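 Overnight exposure to 10 μM final compound was carried out on RAW-Dual macrophages in 384-well plates. IncuCyte software generated two confluency masks over all wells imaged with IncuCyte. The viability score gives confluency in relation to resting cells. A compound met the cutoff if each mask exceeded 70% of resting cells.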

[4] = agonist: CpG ODN 1826 0.5 ug/mL

Structure (SMILES)	NF-kB reporter [1, 4]	NF-kB reporter ([1]; agonist: LPS 0.1 ug/mL)	NF-kB reporter ([1]; agonist: MPLA […])	IRF reporter ([2]; agonist: 3'3'-cGAMP 10 ug/mL)	IRF reporter ([2]; agonist: LPS 0.1 ug/mL)	IRF reporter ([2]; agonist: MPLA […])	viability score [3]
CN(C)C(CNC(=O)NCc1ccc(Cl)cc1)c1ccc2c(c1)CCO2 (stereo unspecified)	0.616 ± 0.1	1.17 ± 0.091	0.937 ± 0.1	0.854 ± 0.026	1.2 ± 0.23	1.4 ± 0.14	1 (active)
CCOC(=O)c1ccc(-c2ccc(C=C(C#N)C(=O)Nc3ccc(F)cc3)o2)cc1	0.979 ± 0.09	1.08 ± 0.063	1.05 ± 0.068	0.929 ± 0.042	1.29 ± 0.25	1.06 ± 0.14	1.01 (active)
Nc1nonc1C(=O)NN=Cc1cc(Br)c(O)c(Br)c1	1.05 ± 0.085	1.01 ± 0.076	1.03 ± 0.054	0.938 ± 0.11	1.08 ± 0.12	1.05 ± 0.23	0.997 (active)
CSc1cc(C=NO)c(SC)s1	0.874 ± 0.08	0.799 ± 0.1	0.886 ± 0.085	0.713 ± 0.043	0.975 ± 0.15	1.01 ± 0.27	0.285 (inactive)
COc1ccc(C(=O)Nc2sc3c(c2C(N)=O)CCC(C)C3)c(OC)c1 (stereo unspecified)	1.09 ± 0.11	1.08 ± 0.067	0.947 ± 0.058	0.907 ± 0.068	1.5 ± 0.2	1.22 ± 0.11	1.01 (active)
O=C(COc1cccc2ccccc12)NCc1ccncc1	0.804 ± 0.069	1.1 ± 0.06	1.02 ± 0.12	0.981 ± 0.052	1.34 ± 0.12	1.06 ± 0.098	1.01 (active)
O=[N+]([O-])c1ccc(Cl)c(C=Nc2cccc3c(N=Cc4cc([N+](=O)[O-])ccc4Cl)cccc23)c1	0.841 ± 0.047	1.07 ± 0.078	0.988 ± 0.086	0.816 ± 0.05	1.56 ± 0.1	1.26 ± 0.13	1 (active)
Cc1cc(C)n(CCNc2nc3ccccc3s2)n1	1.07 ± 0.1	1.08 ± 0.085	1 ± 0.1	1.08 ± 0.055	1.18 ± 0.081	1.14 ± 0.29	0.993 (active)
O=C(Nc1nc(CC(=O)N2CCOCC2)cs1)c1ccccc1	1.02 ± 0.073	1.02 ± 0.09	0.941 ± 0.14	0.995 ± 0.053	1.24 ± 0.087	1.29 ± 0.1	1.01 (active)
CC(=NN1CCN(C2c3ccccc3-c3ccccc32)CC1)c1ccccc1O	0.953 ± 0.12	0.94 ± 0.052	0.962 ± 0.069	1.02 ± 0.036	1.35 ± 0.12	0.984 ± 0.086	1.02 (active)
COc1ccc2c3c([nH]c2c1)C(=O)CCC3	1.43 ± 0.11	0.785 ± 0.066	1.12 ± 0.11	0.732 ± 0.067	0.561 ± 0.12	0.464 ± 0.11	0.843 (active)
Cc1cccc(Oc2ccc(NC(=O)c3ccco3)cc2)c1C	0.683 ± 0.049	0.992 ± 0.12	1.12 ± 0.049	0.483 ± 0.054	0.965 ± 0.085	1.44 ± 0.22	0.991 (active)
O=C(NN=Cc1c(Br)sc2ccccc12)c1cccc(Cl)c1	0.972 ± 0.082	0.88 ± 0.17	1.18 ± 0.056	0.738 ± 0.12	0.952 ± 0.045	1.49 ± 0.1	0.887 (active)
